Data taken from PubChem BioAssay AID720 (The Scripps Research Institute Molecular Screening Center, 2007).
Out of some 97,000 compounds screened, about 140 (0.14%) were called active.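 Rule for the calls: active = inhibition above the screen-wide mean inhibition plus 3 SD (cut at about 15% in these data); inactive = the rest.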 Only a selection was taken, and actives are over-represented in it overall.

molecular target: Ephrin type-B receptor 4 (Homo sapiens) (UniProt P54760); assay: EphB4-ephrin-B2 interaction antagonists, primary screen, biochemical, TNYL-RAW peptide probe, fluorescence polarization (AID 720); conditions: EphB4 LBD / TNYL-RAW-Alexa532 peptide, at 7 µM, stronger effect = higher value;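 note: 0% = DMSO wells and 100% = excess unlabeled TNYL-RAW peptide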
Sequence (P54760 whole entry, looked up, the tested form may be a part): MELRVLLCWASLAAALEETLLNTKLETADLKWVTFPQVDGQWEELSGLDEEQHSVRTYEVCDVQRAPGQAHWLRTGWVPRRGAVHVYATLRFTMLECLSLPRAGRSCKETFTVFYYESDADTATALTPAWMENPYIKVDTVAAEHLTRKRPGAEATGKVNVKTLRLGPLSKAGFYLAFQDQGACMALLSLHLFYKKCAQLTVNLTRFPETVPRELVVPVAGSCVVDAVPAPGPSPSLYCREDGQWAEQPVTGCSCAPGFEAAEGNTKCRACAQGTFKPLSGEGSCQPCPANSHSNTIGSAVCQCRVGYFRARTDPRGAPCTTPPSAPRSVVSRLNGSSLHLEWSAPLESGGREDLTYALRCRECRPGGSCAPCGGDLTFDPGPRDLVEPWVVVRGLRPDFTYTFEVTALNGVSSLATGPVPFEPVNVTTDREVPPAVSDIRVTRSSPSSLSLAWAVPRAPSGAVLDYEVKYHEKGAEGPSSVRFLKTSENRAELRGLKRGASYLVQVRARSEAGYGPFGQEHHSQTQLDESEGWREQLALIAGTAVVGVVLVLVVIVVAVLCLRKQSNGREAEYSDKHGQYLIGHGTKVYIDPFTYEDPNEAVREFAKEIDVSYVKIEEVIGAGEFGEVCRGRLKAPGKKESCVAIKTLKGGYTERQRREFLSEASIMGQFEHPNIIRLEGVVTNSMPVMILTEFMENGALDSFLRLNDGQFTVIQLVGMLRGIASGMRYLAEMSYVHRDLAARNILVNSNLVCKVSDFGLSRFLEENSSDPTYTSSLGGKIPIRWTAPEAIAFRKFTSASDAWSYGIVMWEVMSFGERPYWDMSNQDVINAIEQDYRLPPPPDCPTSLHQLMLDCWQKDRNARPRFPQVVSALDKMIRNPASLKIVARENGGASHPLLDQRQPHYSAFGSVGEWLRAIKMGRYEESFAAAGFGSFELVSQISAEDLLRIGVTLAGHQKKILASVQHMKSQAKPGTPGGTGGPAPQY

| Compound | inhibition |
| --- | --- |
| O=C(c1ccccc1Oc1ccccc1)N1CCN(c2ccc(F)cc2)CC1 | 1.29% (inactive) |
| COC(=O)Nc1sc2nc(C)cc(C)c2c1-n1cccc1 | -5.41% (inactive) |
| CCOc1cc2[nH]c(=O)n(CCC(=O)NCc3ccc(OC)cc3)c(=O)c2cc1OCC | 7.75% (inactive) |
| O=C(Nc1cccn(Cc2c(Cl)cccc2Cl)c1=O)c1ccc(Cl)cc1 | 4.57% (inactive) |
| CCOC(=O)C1=C(c2ccccc2)O/C(=C(/C(=O)OC)C(F)(F)F)S1 | -6.59% (inactive) |
| ONC(=Nc1ccc(Cl)cc1)c1ccccc1Cl | -1.3% (inactive) |
| CC(=O)c1cccc(NC(=O)N2CCCC2C(=O)NCCC(C)C)c1 (centres undefined) | 3.74% (inactive) |
| CCC1CCCCN1C(=O)Nc1cccc(NC(=O)N2CCCCC2CC)c1 (centres undefined) | 16.1% (active) |
| O=C(ON=C1CCN(S(=O)(=O)c2ccccc2)CC1)c1ccc(Cl)cc1 | -2.79% (inactive) |
| Cc1cc(N)n2nc(-c3ccc(C(C)(C)C)cc3)cc2n1 | -2.84% (inactive) |
| COc1cc(C)c(C(C)C)cc1S(=O)(=O)n1ccnc1 | 1.74% (inactive) |
| Cc1ccc(NC(=O)CSCC(=O)N2CCOCC2)cc1 | 1.18% (inactive) |
| CC(=O)c1cccc(NC(=O)N2CCCC2C(=O)NCCc2ccccc2)c1 (centres undefined) | 0.44% (inactive) |
| O=C(CN1CCN(c2ccc(Cl)cc2)CC1)N1CCCC1 | 4.82% (inactive) |
| CCC(C)(C(=O)NC1CCCCC1)N(C)C(=O)c1ccc2c(c1)OCO2 (centres undefined) | 3.83% (inactive) |
| NC(=O)C1(N2CCCCC2)CCN(C(=S)Nc2ccc(Cl)cc2)CC1 | -1.72% (inactive) |
| CCCc1noc2c1/C(=N\O)CCC2 | 7.69% (inactive) |
| O=C1Nc2cc(Cl)c(Cl)cc2N(O)N1c1cc(Cl)cc(Cl)c1 | 2.41% (inactive) |
| COc1ccc(CC(NC(C)=O)C(=O)N2CCN(C(=O)Nc3cccc(Cl)c3)CC2)cc1OC (centres undefined) | -2.32% (inactive) |
| CN(C)CCNC(=O)Nc1cccc(Cl)c1Cl | -7% (inactive) |
| C=C(C)CNC(=S)/N=c1\scc(C)n1CC | -8.88% (inactive) |
| O=C(CN1CCN(S(=O)(=O)c2ccc3ccccc3c2)CC1)NC(=O)NC1CCCCC1 | 5.63% (inactive) |
| O=S(=O)(NN=C1CCCCCCC1)c1ccc(Br)cc1 | 5.67% (inactive) |
| CN1/C(=c2/s/c(=C3/C(=O)N(c4ccccc4)NC3=Nc3ccccc3)n(C)c2=O)C(C)(C)c2ccccc21 | 0.36% (inactive) |
